Results as given in PubChem BioAssay AID372 (MTDP, 2006).
Several values for one entry are separate records, joined by “and”; a condition that tells them apart may be missing. Equal entries are not always repeated. Hit rate of the full screen: of about 100,000 compounds, about 770 (0.77%) were called active. Only a selection was taken, and actives are over-represented in it overall. Values without a mark were called inactive. Cut-off read from the data, not from the text of the source: active = inhibition above about 50%; inactive = the rest.

These compounds were tested against Gag-Pol polyprotein (Human immunodeficiency virus type 1 group M subtype B (isolate HXB2)) (UniProt P04585) (assay: RNase H inhibition, HIV 1 Gag Pol polyprotein, FRET biochemical assay, screening (AID 372)). Settings: HIV-1 RT RNase H, FRET RNA/DNA substrate fluorescence; at 10 µM; stronger effect = higher value.

Q: With Cc1ccc(-c2nn(-c3ccccc3)cc2C=C2C(=O)NC(=S)NC2=O)o1 as the compound, how does the inhibition read?
A: 21%

Q: With CCN(CC)C(=O)c1ccc(NC(C)=O)cc1 as the compound, how does the inhibition read?
A: 9%

Q: With FC(F)(F)c1ccc(CN2CCN(c3cccc(Cl)c3)CC2)cc1 as the compound, how does the inhibition read?
A: 12%

Q: COc1cccc(C=C2C(=O)NC(=O)NC2=O)c1OC was tested. Which inhibition did it give?
A: 10%

Q: With N/C(=N\[N+](=O)[O-])N/N=C\c1ccc(-c2ccc([N+](=O)[O-])cc2)o1 as the compound, how does the inhibition read?
A: 28%

Q: How did the inhibition turn out when O=C1NC(=O)C(=Cc2ccccc2F)C(=O)N1 was run?
A: 3%

Q: For COc1ccc(Br)cc1CN1CCN(C(=O)COc2ccccc2)CC1, which inhibition is on record?
A: 42%

Q: With CCN1C(=O)/C(=C/c2cccn2C)C(=O)NC1=S as the compound, how does the inhibition read?
A: 51% (active)

Q: With O=C1NC(=O)N(Cc2ccco2)C(=O)/C1=C\c1ccc(-c2cccc([N+](=O)[O-])c2)o1 as the compound, how does the inhibition read?
A: 57% (active)

Q: Which inhibition does the source give for Cc1ccc(C)c(N2CCN(Cc3ccccc3Br)CC2)c1 here?
A: 6%

Q: Which inhibition does the source give for COc1ccc(CN2CCN(Cc3cccc(OC)c3)CC2)cc1 here?
A: 7%

Q: Which inhibition does the source give for CC(=O)OC1CCC2(C)C(=CCC3C4C/C(=C\c5ccc([N+](=O)[O-])cc5)C(=O)C4(C)CCC32)C1 (centres undefined) here?
A: 9%

Q: Which inhibition does the source give for Cn1cccc1/C=C1/C(=O)NC(=S)N(c2ccc(Cl)cc2)C1=O here?
A: 41%

Q: Which inhibition does the source give for O=c1c2ccccc2nc(-c2ccccn2)n1-c1ccc(Cl)cc1 here?
A: 4%

Q: CCOC(=O)C1=C(N)OC(C)=C(C(C)=O)C12C(=O)Nc1ccccc12 (centres undefined) was tested. Which inhibition did it give?
A: 10%

Q: How did the inhibition turn out when O=C(COc1ccc2ccccc2c1)N1CCN(Cc2ccc(F)cc2)CC1 was run?
A: 0%

Q: Which inhibition does the source give for O=C(COc1ccc2ccccc2c1)N1CCN(Cc2ccccc2[N+](=O)[O-])CC1 here?
A: 50% (active)

Q: For Clc1ccc(N2CCN(CCc3ccccc3)CC2)cc1, which inhibition is on record?
A: 14%

Q: O=C1NC(=S)NC(=O)C1=Cc1ccc(-c2ccc(Cl)c(Cl)c2)o1 was tested. Which inhibition did it give?
A: 0%

Q: For Cc1ccccc1N1CCN(Cc2ccc(Cl)cc2Cl)CC1, which inhibition is on record?
A: 2%

Q: COc1ccc(Br)cc1CN1CCN(C(=O)COc2ccc(Cl)cc2)CC1 was tested. Which inhibition did it give?
A: 52% (active)

Q: How did the inhibition turn out when O=C1NC(=O)C(=Cc2cn(-c3ccccc3)nc2-c2ccc(F)cc2)C(=O)N1 was run?
A: 53% (active)

Q: For O=C1NC(=S)NC(=O)C1=Cc1ccccc1OS(=O)(=O)c1ccc2ccccc2c1, which inhibition is on record?
A: 21%

Q: COc1ccc(C2c3c(c4ccccc4oc3=O)Oc3c2c(=O)oc2ccccc32)cc1Cn1nc(C)c([N+](=O)[O-])c1C was tested. Which inhibition did it give?
A: 16%

Q: With Cc1ccccc1-n1c(/C=C/c2ccc(Br)cc2)nc2ccccc2c1=O as the compound, how does the inhibition read?
A: 3%

Q: Which inhibition does the source give for O=C1NC(=S)NC(=O)C1=Cc1ccc(-c2ccc(C(=O)O)c(Cl)c2)o1 here?
A: 17%

Q: O=[N+]([O-])c1ccc(N2CCCC2)c(F)c1Br was tested. Which inhibition did it give?
A: 34%

Q: With CSc1ccc(CN2CCN(c3ccccc3C)CC2)cc1 as the compound, how does the inhibition read?
A: 7%

Q: CSc1ccc(C2C(C#N)=C(N)Oc3c2c(=O)oc2ccccc32)cc1 (centres undefined) was tested. Which inhibition did it give?
A: 7%

Q: With Cc1cc(C)cc(N2C(=O)NC(=O)/C(=C\c3cccn3-c3ccccc3)C2=O)c1 as the compound, how does the inhibition read?
A: 28%

Q: Which inhibition does the source give for O=C1NC(=S)NC(=O)C1=Cc1ccc(-c2cc(Cl)c([N+](=O)[O-])cc2Cl)o1 here?
A: 50% (active)

Q: For COc1cc(OC)c(OC)cc1C=C(C#N)C#N, which inhibition is on record?
A: 4%

Q: How did the inhibition turn out when N/C(=N\[N+](=O)[O-])N/N=C/c1ccc(-c2ccc(Cl)cc2)o1 was run?
A: 6%

Q: With O=C1NC(=S)N(c2cccc(Cl)c2Cl)C(=O)/C1=C/c1ccc(-c2ccc(C(=O)O)cc2)o1 as the compound, how does the inhibition read?
A: 12%

Q: With Cc1cccc(-n2c(/C=C/c3ccco3)nc3ccccc3c2=O)c1 as the compound, how does the inhibition read?
A: 4%

Q: How did the inhibition turn out when O=[N+]([O-])c1ccccc1CNCCc1ccc(F)cc1 was run?
A: 1%

Q: With COc1ccc(O)c(CN2CCN(c3ccccc3OC)CC2)c1 as the compound, how does the inhibition read?
A: 3%

Q: Which inhibition does the source give for CCc1ccc(CN2CCN(C(=O)COc3ccc4ccccc4c3)CC2)cc1 here?
A: 19%

Q: How did the inhibition turn out when Cc1cc(-c2ccc(C=C3C(=O)NC(=S)NC3=O)o2)cc([N+](=O)[O-])c1C was run?
A: 35%

Q: How did the inhibition turn out when C=CCN1C(=O)NC(=O)/C(=C/c2ccc(-c3cc([N+](=O)[O-])ccc3Cl)o2)C1=O was run?
A: 22%

Q: Which inhibition does the source give for Cc1ccc(-c2ccc(C=C3C(=O)NC(=S)NC3=O)o2)c(Br)c1 here?
A: 36%

Q: How did the inhibition turn out when O=C1NC(=S)NC(=O)C1=Cc1ccc(-c2ccc(C(=O)O)cc2)o1 was run?
A: 14%

Q: Which inhibition does the source give for Cc1cc(OCc2ccc(Cl)cc2)c2c3c(c(=O)oc2c1)CCC3 here?
A: 3%

Q: How did the inhibition turn out when Cc1ccc(OCCn2cc(/C=C3/C(=O)NC(=O)N(Cc4ccco4)C3=O)c3ccccc32)cc1 was run?
A: 52% (active)

Q: How did the inhibition turn out when Cc1cccc(-n2c(/C=C3\C(=O)Nc4ccccc43)nc3ccc(I)cc3c2=O)c1 was run?
A: 15%

Q: For O=C(COc1ccc2ccccc2c1)N1CCN(Cc2ccc3c(c2)OCO3)CC1, which inhibition is on record?
A: 17%

Q: Which inhibition does the source give for Oc1c(I)cc(I)cc1CN1CCN(c2ccccc2F)CC1 here?
A: 8%

Q: Which inhibition does the source give for O=C(COc1ccc2ccccc2c1)N1CCN(Cc2ccccc2C(F)(F)F)CC1 here?
A: 51% (active)

Q: Which inhibition does the source give for CN1C(=O)C(=Cc2ccc(N3CCCCCC3)o2)C(=O)N(C)C1=S here?
A: 26%

Q: For COc1ccc(OCC(=O)Nc2ccc(Br)cc2C(=O)c2ccccc2)cc1, which inhibition is on record?
A: 51% (active)

Q: How did the inhibition turn out when Cc1cc([N+](=O)[O-])c(C)cc1-c1ccc(C=C2C(=O)NC(=O)NC2=O)o1 was run?
A: 16%

Q: For O=C1NC(=O)C(=Cc2cccn2-c2ccc(Br)cc2)C(=O)N1, which inhibition is on record?
A: 50% (active)

Q: Which inhibition does the source give for COc1cc(C)c(C=C(C#N)C#N)cc1C here?
A: 50% (active)

Q: How did the inhibition turn out when O=C(COc1ccc2ccccc2c1)N1CCN(Cc2ccc([N+](=O)[O-])cc2)CC1 was run?
A: 13%

Q: C=CCOC(=O)C1=C(C)OC(N)=C(C(=O)OCC)C12C(=O)Nc1ccccc12 (centres undefined) was tested. Which inhibition did it give?
A: 2%

Q: For CN1C(=O)C(=Cc2ccc(-c3cccc([N+](=O)[O-])c3)o2)C(=O)N(C)C1=S, which inhibition is on record?
A: 21%

Q: With O=c1c2ccccc2nc(CSc2ncnc3ccccc23)n1-c1ccccc1 as the compound, how does the inhibition read?
A: 16%

Q: With O=C1NC(=S)NC(=O)C1=Cc1ccc(-c2ccc(Br)c(Cl)c2)o1 as the compound, how does the inhibition read?
A: 54% (active)

Q: For CC12CCC3C(CC=C4CC(O)CCC43C)C1C/C(=C\c1ccc([N+](=O)[O-])cc1)C2=O (centres undefined), which inhibition is on record?
A: 55% (active)

Q: How did the inhibition turn out when O=C1NC(=S)N(c2ccccc2)C(=O)/C1=C/c1ccco1 was run?
A: 36%

Q: Which inhibition does the source give for Cc1c(-c2ccc(C=C3C(=O)NC(=O)NC3=O)o2)ccc([N+](=O)[O-])c1C here?
A: 18%

Q: Which inhibition does the source give for O=C(c1cccs1)C1CN2CCC1CC2 (centres undefined) here?
A: 0%

Q: Which inhibition does the source give for Cc1ccc(C2c3c(c4ccccc4oc3=O)Oc3c2c(=O)oc2ccccc32)cc1 here?
A: 11%

Q: With O=C1NC(=S)NC(=O)C1=Cc1cccc(OS(=O)(=O)c2ccc3ccccc3c2)c1 as the compound, how does the inhibition read?
A: 53% (active)

Q: O=Cc1cn(Cc2c(Cl)cccc2Cl)c2ccccc12 was tested. Which inhibition did it give?
A: 34%

Q: C=CCN1C(=O)NC(=O)C(=Cc2cccn2C)C1=O was tested. Which inhibition did it give?
A: 0%

Q: How did the inhibition turn out when COc1ccc(N2C(=O)/C(=C\c3ccoc3)C(=O)NC2=S)cc1 was run?
A: 44%

Q: With CCOc1cccc(=[O+]CC)c2c(C)oc(C)c12 as the compound, how does the inhibition read?
A: 2% and 12%

Q: How did the inhibition turn out when COc1ccc(/C=C2/C(=O)N(c3ccccc3)C(=S)N(c3ccccc3OC)C2=O)c(OC)c1 was run?
A: 5%

Q: For O=C(O)c1cn(Cc2ccccc2)c2ccccc12, which inhibition is on record?
A: 8%

Q: Which inhibition does the source give for C=CCN1C(=O)/C(=C\c2ccc(-c3cccc(Cl)c3Cl)o2)C(=O)NC1=S here?
A: 55% (active)

Q: For N/C(=N\[N+](=O)[O-])N/N=C\c1ccc(-c2ccc(Cl)c([N+](=O)[O-])c2)o1, which inhibition is on record?
A: 56% (active)

Q: Which inhibition does the source give for O=C1NC(=O)N(Cc2ccco2)C(=O)/C1=C\c1cn(Cc2ccccc2)c2ccccc12 here?
A: 23%

Q: How did the inhibition turn out when CCOc1ccc(N2C(=O)CC(=O)NC2=S)cc1 was run?
A: 11%

Q: How did the inhibition turn out when O=C(COc1ccc([N+](=O)[O-])cc1)Nc1ccc(Br)cc1C(=O)c1ccccc1 was run?
A: 49%

Q: C/C(=C\c1ccc(Cl)cc1Cl)[N+](=O)[O-] was tested. Which inhibition did it give?
A: 51% (active)

Q: For O=[N+]([O-])c1ccc(N2CCNCC2)cc1N1CCOCC1, which inhibition is on record?
A: 3%

Q: How did the inhibition turn out when C=CCN1C(=O)/C(=C\c2ccc(C)o2)C(=O)NC1=S was run?
A: 13%

Q: With Cc1ccc(-c2ccc(C=C3C(=O)NC(=S)NC3=O)o2)cc1[N+](=O)[O-] as the compound, how does the inhibition read?
A: 62% (active)

Q: CN1C(=O)C(Cc2c[nH]c3ccccc23)C(=O)N(C)C1=O was tested. Which inhibition did it give?
A: 0%

Q: For O=C(COc1ccccc1)Nc1ccc(Cl)cc1C(=O)c1ccccc1, which inhibition is on record?
A: 37%

Q: With Cc1c(-c2ccc(C=C3C(=O)NC(=S)NC3=O)o2)ccc([N+](=O)[O-])c1C as the compound, how does the inhibition read?
A: 43%

Q: With COc1ccc(CN2CCN(CCO)CC2)c(OC)c1 as the compound, how does the inhibition read?
A: 9%

Q: Which inhibition does the source give for O=C1NC(=O)C(=Cc2ccc(N3CCOCC3)c([N+](=O)[O-])c2)C(=O)N1 here?
A: 0%

Q: With CC(C)OC(=O)N1CCN(/C(N)=N/[N+](=O)[O-])CC1 as the compound, how does the inhibition read?
A: 7%

Q: How did the inhibition turn out when COc1cc(/C=C(\C)[N+](=O)[O-])cc(OC)c1OC was run?
A: 4%

Q: COc1cccc(C=C2C(=O)NC(=S)NC2=O)c1 was tested. Which inhibition did it give?
A: 7%

Q: Cc1ccc(-n2c(C)cc(/C=C3/C(=O)NC(=O)N(Cc4ccco4)C3=O)c2C)cc1 was tested. Which inhibition did it give?
A: 16%

Q: Which inhibition does the source give for C=CCN1C(=O)NC(=O)/C(=C\c2ccc(O)c(OC)c2)C1=O here?
A: 0%

Q: With O=C1NC(=S)NC(=O)C1=Cc1ccc(-c2cc(Cl)ccc2Cl)o1 as the compound, how does the inhibition read?
A: 0%

Q: Cc1cc(C=C2C(=O)NC(=O)NC2=O)c(C)n1-c1ccc(Br)cc1 was tested. Which inhibition did it give?
A: 9%

Q: How did the inhibition turn out when O=C1NC(=S)NC(=O)C1=Cc1ccc(-c2ccc([N+](=O)[O-])cc2Br)o1 was run?
A: 56% (active)

Q: With O=C1NC(=O)N(Cc2ccccc2)C(=O)/C1=C/c1ccc(O)c(O)c1 as the compound, how does the inhibition read?
A: 11%

Q: Which inhibition does the source give for CN1C(=O)/C(=C\c2cn(Cc3ccccc3)c3ccccc23)C(=O)NC1=S here?
A: 15%
